Pf growth 48h – Primary qHTS for delayed death inhibitors of the malarial parasite plastid, 48 hour incubation; AID 504832, 2011; Potency, µM (series often up to 28.7 µM), actives largely listed as inhibitors; hit rate 5.9% among 310,000; P. falciparum luciferase growth in erythrocytes, 48 h
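Parasite viability was followed by luminescence of a genomically integrated firefly luciferase. Cultures held 0.1% parasitemia at 2% hematocrit (final), incubated under 5% CO2 at 37 C.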
HCV inh – qHTS Assay for Inhibitors of Hepatitis C Virus (HCV). Huh7.5.1 HCVcc-Cre infection, luciferase reporter, 44 h. Potency, µM (doses to about 41.8 µM), actives largely listed as inhibitors. hit rate 3.4% among 340,000. AID 651820, 2012
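Compounds are dispensed onto cells plated 4 h earlier at 1,000 per well, with HCVcc-Cre virus (about 0.5 moi) added next. Following 44 h of culture, luminescent signal is measured for 15 sec after 15 min with substrate at room temperature.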
HCMV antiviral – qHTS Assay for inhibitors of the human cytomegalovirus (HCMV); HFF cells, HCMV-luciferase reporter, 72 h; stronger effect = lower value; activity change, negative = inhibition, % at 57.5 µM; hit rate 4.5% among 410,000; in the data active = activity change below about -60%; inconclusive = no clear call, values can overlap the other calls; inactive = above about -39%
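Inhibition of viral replication was scored as loss of reporter luminescence in HFFs infected with HCMV-luciferase (MOI 1 PFU/cell) for 72 h; compounds tested at 2 doses, normalized to buffer and Salinomycin controls.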
Marburg entry inh – qHTS for inhibitors of binding or entry into cells for Marburg Virus. Potency, µM (doses to about 37.8 µM), usual class: inhibitors. Marburg virus pseudotyped entry inhibition, cell reporter. AID 540276, 2011. hit rate 1.8% among 300,000; calls by dose curve; tested in HEK293 cells
Lassa entry inh – qHTS for Inhibitors of binding or entry into cells for Lassa Virus; Lassa virus pseudotype entry inhibition, cell reporter; Potency, µM (highest dose often 37.9 µM), usual class: inhibitors; hit rate 1.2% among 300,000; calls by dose curve; tested in HEK293 cells; also: nearly all actives have a fitted effect of over 50% in size
Pf growth 96h – Primary qHTS for delayed death inhibitors of the malarial parasite plastid, 96 hour incubation; P. falciparum luciferase reporter growth, 96 h; Potency, µM (doses to about 28.7 µM), most hits filed as inhibitors; hit rate 6.9% among 320,000
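Parasite growth measured via integrated firefly luciferase reporter in P. falciparum. Infected erythrocytes at 2% hematocrit, 0.05% parasitemia final were treated 96 hours at 37 C under 5% CO2, and luminescence was read.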
Large screens that a line does not name were inactive. Only some compounds are listed: those with a hit (about 14% of all), similar ones and a draw of the others. Unless noted, calls follow the shape of the dose curve; as a rule, active = well fitted inhibition curve with a large enough effect; inconclusive = small, poorly fitted or top-dose-only effect, or another doubt; inactive = no such curve, though single readings can be large or run the other way.

C[C@H](NC(=O)c1nc[nH]c1C(=O)NCCCCCNC(=O)OC(C)(C)C)C(=O)OC(C)(C)C	Pf growth 48h inconclusive, HCV inh 11µM, HCMV antiviral inconclusive, Pf growth 96h inconclusive (no result: Marburg entry inh, Lassa entry inh)
COc1ccccc1N1C(=O)C(Cl)=C(N2CCCC2)C1=O	Pf growth 96h 9.3µM
CCCCOC(=O)C1=C(C)NC(=O)NC1c1ccccc1 (stereo not drawn)	Pf growth 96h 8.3µM (no result: Marburg entry inh, Lassa entry inh)
COc1cc(OC)cc(C(=O)Nc2ccc3nc4n(c(=O)c3c2)CCCCC4)c1	HCV inh inconclusive, Marburg entry inh inconclusive, Pf growth 96h 13.1µM
CCNC(=O)OC1CNC(C#Cc2cc3ncnc(Nc4ccc(OCc5cccc(F)c5)c(Cl)c4)c3s2)C1 (stereo not drawn)	Lassa entry inh 7.91µM (no result: Pf growth 48h, HCV inh, HCMV antiviral, Marburg entry inh, Pf growth 96h)
Cc1c(C(=O)O)c(-c2ccccc2)nn1-c1ccccc1	Pf growth 96h 2.9µM
CS(=O)(=O)N1CCN(c2ccccc2NC(=O)C(c2ccccc2)c2ccccc2)CC1	Pf growth 48h 10µM, Marburg entry inh inconclusive, Lassa entry inh inconclusive (no result: Pf growth 96h)
CCc1cccc(C)c1NC(=O)C1=C(C)C(=O)OC12CCC(C)CC2 (stereo not drawn)	none (no result: Pf growth 48h, HCV inh, Pf growth 96h)
Cc1ccc(NC(=O)c2cc(=O)c3ccccc3o2)c(C)c1	Marburg entry inh inconclusive
Cc1cc(C(=O)NCc2cccnc2)n(-c2ccccc2)n1	none (no result: Marburg entry inh, Lassa entry inh)
CCN1/C(=C\C=C(C(C)=O)C(C)=O)Sc2ccccc21	none
Cc1c(C(=O)NCCCN2CCCCC2)oc2ccc3c(c12)C(O)CC1(CCCCC1)O3 (stereo not drawn)	Pf growth 48h 8.28µM, HCV inh inconclusive (no result: Marburg entry inh, Lassa entry inh)
O=C(Nc1ccc(C(=O)OCc2cc(=O)n3c4c(sc3n2)CCCC4)cc1)c1ccc(F)cc1	none (no result: Pf growth 48h, HCV inh, Marburg entry inh, Pf growth 96h)
Cc1cc(C)n2c(NC3CCCC3)c(-c3ccc(F)cc3)nc2n1	none (no result: Pf growth 48h, HCV inh, Marburg entry inh, Lassa entry inh, Pf growth 96h)
O=C1CC(N(CCc2ccccc2)C(=S)Nc2cc(Cl)ccc2Cl)C(=O)N1c1c(Cl)cccc1Cl (stereo not drawn)	Pf growth 48h inconclusive, HCV inh inconclusive, Marburg entry inh 13µM, Lassa entry inh inconclusive, Pf growth 96h 10µM
CCc1ccc(-c2cc(C)no2)cc1S(=O)(=O)Nc1ccc(C)cn1	Pf growth 96h 13.1µM
CCCCC(c1nc2ccccc2[nH]1)n1c(=O)c(-c2ccccc2)nc2cc(C)c(C)cc21 (stereo not drawn)	none (no result: Pf growth 48h, HCV inh, Marburg entry inh, Lassa entry inh, Pf growth 96h)
CCOC(=O)C[n+]1ccc2c([nH]c3ccccc32)c1C	Lassa entry inh inconclusive, Pf growth 96h 10.4µM
CCc1ccc([C@@H]2C[C@H]3[C@@H](CN2S(=O)(=O)c2ccc(C)cc2)C(=O)C[C@@H](c2ccccc2F)N3S(=O)(=O)c2ccc(C)cc2)cc1	none (no result: Pf growth 48h, HCV inh, Marburg entry inh, Lassa entry inh, Pf growth 96h)
COc1ccc(OC)c(CCNC(=O)C(=O)Nc2ccc3nc4n(c(=O)c3c2)CCCCC4)c1	Pf growth 48h 4.15µM, HCV inh inconclusive (no result: Marburg entry inh, Lassa entry inh)
O=C1OCc2ccc(NC(=O)c3c(F)cccc3Cl)cc21	HCMV antiviral -85.2, Marburg entry inh inconclusive
Cc1cccc(NC(=O)NCc2ccc3c(c2)cc(C)n3C)c1	Pf growth 48h inconclusive, HCMV antiviral inconclusive, Pf growth 96h 10µM (no result: Marburg entry inh, Lassa entry inh)
Cc1cccc2nc(COc3ccc(Cl)c4cccnc34)cn12	HCV inh inconclusive, HCMV antiviral -80, Lassa entry inh inconclusive
COc1cc(C2NC(=O)NC(C)=C2C(=O)OC2CCCC(C)C2)ccc1O (stereo not drawn)	Pf growth 48h 10µM, Lassa entry inh inconclusive (no result: Pf growth 96h)
COc1ccc(C(CNc2ccc(S(=O)(=O)N3CCN(C)CC3)cc2[N+](=O)[O-])N(C)C)cc1 (stereo not drawn)	HCV inh 10µM, Marburg entry inh inconclusive
COc1cccc(CNC(=O)COC(=O)c2c(C)nn(-c3ccccc3)c2Cl)c1	Pf growth 48h inconclusive, Lassa entry inh inconclusive, Pf growth 96h inconclusive
CC12CCC(=O)N1C(C(=O)Nc1ccccc1N1CCCC1)CS2 (stereo not drawn)	HCV inh inconclusive, Marburg entry inh inconclusive (no result: Pf growth 48h, Pf growth 96h)
O=C(C1CCCC1)N1CCC(CC2CC(c3ccc(Cl)cc3)=NO2)(C(=O)NCC2CCCCC2)CC1 (stereo not drawn)	Pf growth 48h inconclusive, Pf growth 96h 1.04µM (no result: Marburg entry inh, Lassa entry inh)
CC1(C)N=C(N)N=C(N)N1c1ccc(OCC(=O)N2CCOCC2)cc1	none (no result: Pf growth 48h, HCV inh, Marburg entry inh, Lassa entry inh, Pf growth 96h)
Cc1ccc(S(=O)(=O)N2CCOCC2)cc1C(=O)OCC(=O)NC1CCCC1	none (no result: Pf growth 48h, Marburg entry inh, Lassa entry inh, Pf growth 96h)
COc1cc(/C=N/NC(=S)NC2CC3CCC2C3)ccc1O (stereo not drawn)	HCV inh inconclusive, Pf growth 96h inconclusive (no result: Marburg entry inh, Lassa entry inh)
CN(C)CCNc1ncnc2c1ncn2[C@H]1CN(CCc2ccccc2)C[C@@H](CO)O1	none (no result: Pf growth 48h, HCV inh, Marburg entry inh, Lassa entry inh, Pf growth 96h)
Cc1ccc(-c2nnnn2-c2ccccc2C(=O)O)cc1	none (no result: Pf growth 48h, Marburg entry inh, Lassa entry inh, Pf growth 96h)
Cc1nnc(Nc2ccc(F)cc2)c2ccccc12	Pf growth 96h inconclusive
Cc1ccccc1OCC(=O)NNC(=O)C1CC(=O)N(c2ccc3c(c2)OCCO3)C1 (stereo not drawn)	Pf growth 96h inconclusive (no result: Marburg entry inh, Lassa entry inh)
COc1ccc(C(=O)Nc2cccc([N+](=O)[O-])c2)cc1Br	HCV inh inconclusive, Marburg entry inh inconclusive, Lassa entry inh inconclusive (no result: Pf growth 48h, Pf growth 96h)
Cc1cc2cc(CNC(=O)c3ccc(Br)o3)ccc2n1C	Pf growth 48h inconclusive, Pf growth 96h 9.3µM (no result: Marburg entry inh, Lassa entry inh)
COc1cc(OC)cc(C(=O)Nc2nc(-c3nnn(-c4ccc(C)cc4)c3C)ns2)c1	HCMV antiviral -105.7 (no result: Pf growth 48h, HCV inh, Marburg entry inh, Pf growth 96h)
CCC1CN(C(=O)N2CCC(C(=O)Nc3ccccc3OC)CC2)c2ccccc2O1 (stereo not drawn)	Pf growth 48h inconclusive, HCV inh inconclusive, Pf growth 96h inconclusive
CC(CNC(=O)Cn1c(-c2cccs2)cc2cc(Cl)ccc21)c1ccccc1 (stereo not drawn)	none (no result: Pf growth 48h, HCV inh, Marburg entry inh, Pf growth 96h)
O=C(CN1CCN(c2ccccc2O)CC1)Nc1ccccc1C(=O)NCCc1ccccc1	HCV inh inconclusive (no result: Marburg entry inh, Lassa entry inh)
COc1cc2c(cc1OC)C(COc1ccc([N+](=O)[O-])cc1)N(C(C)=O)CC2 (stereo not drawn)	Pf growth 48h inconclusive, HCV inh 10µM (no result: Marburg entry inh, Lassa entry inh)
COC(=O)c1ccc(CN2CCN(Cc3ccccc3)CC2)cc1	Marburg entry inh inconclusive (no result: Pf growth 48h)
